Source: the supplement of paper PMC10849652
Of roughly 8,800 targets only a part is listed; those with a hit were picked by preference. About 0.5% of all pairs of compound and target were hits. Values without a mark were called inactive.

The targets below were run with CNc1nc(-c2ccc3c(N)n[nH]c3c2)cc(N2C[C@@H](C(=O)NC3CCCCC3)CC[C@H]2C)n1 (assay: log2 fold change, soluble protein after heating vs DMSO (PISA); higher = thermal stabilisation; K562 lysate, 10 uM; active = over 0.2 and 3.5 SD of the protein, either way, in both replicates (recomputed)).
Procedure, shortened: (§1)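 A 30 min treatment with 10 μM compound was applied to crude K562 extract at 1 mg/mL protein in PBS pH 7.4 with 1 mM MgCl2. Heating for 3 min spanned 48°C-58°C, after which aliquots were pooled, adjusted to 0.5% NP-40 at 4°C and spun at 21,000xg for 90 min. TMTpro 16plex LC-MS/MS of the supernatant, with channel sums equalised, gave values recorded as log-two fold change in thermal stability against solvent controls, from duplicates.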

Chain of UniProt Q8N201 (Q8N201 whole entry, looked up): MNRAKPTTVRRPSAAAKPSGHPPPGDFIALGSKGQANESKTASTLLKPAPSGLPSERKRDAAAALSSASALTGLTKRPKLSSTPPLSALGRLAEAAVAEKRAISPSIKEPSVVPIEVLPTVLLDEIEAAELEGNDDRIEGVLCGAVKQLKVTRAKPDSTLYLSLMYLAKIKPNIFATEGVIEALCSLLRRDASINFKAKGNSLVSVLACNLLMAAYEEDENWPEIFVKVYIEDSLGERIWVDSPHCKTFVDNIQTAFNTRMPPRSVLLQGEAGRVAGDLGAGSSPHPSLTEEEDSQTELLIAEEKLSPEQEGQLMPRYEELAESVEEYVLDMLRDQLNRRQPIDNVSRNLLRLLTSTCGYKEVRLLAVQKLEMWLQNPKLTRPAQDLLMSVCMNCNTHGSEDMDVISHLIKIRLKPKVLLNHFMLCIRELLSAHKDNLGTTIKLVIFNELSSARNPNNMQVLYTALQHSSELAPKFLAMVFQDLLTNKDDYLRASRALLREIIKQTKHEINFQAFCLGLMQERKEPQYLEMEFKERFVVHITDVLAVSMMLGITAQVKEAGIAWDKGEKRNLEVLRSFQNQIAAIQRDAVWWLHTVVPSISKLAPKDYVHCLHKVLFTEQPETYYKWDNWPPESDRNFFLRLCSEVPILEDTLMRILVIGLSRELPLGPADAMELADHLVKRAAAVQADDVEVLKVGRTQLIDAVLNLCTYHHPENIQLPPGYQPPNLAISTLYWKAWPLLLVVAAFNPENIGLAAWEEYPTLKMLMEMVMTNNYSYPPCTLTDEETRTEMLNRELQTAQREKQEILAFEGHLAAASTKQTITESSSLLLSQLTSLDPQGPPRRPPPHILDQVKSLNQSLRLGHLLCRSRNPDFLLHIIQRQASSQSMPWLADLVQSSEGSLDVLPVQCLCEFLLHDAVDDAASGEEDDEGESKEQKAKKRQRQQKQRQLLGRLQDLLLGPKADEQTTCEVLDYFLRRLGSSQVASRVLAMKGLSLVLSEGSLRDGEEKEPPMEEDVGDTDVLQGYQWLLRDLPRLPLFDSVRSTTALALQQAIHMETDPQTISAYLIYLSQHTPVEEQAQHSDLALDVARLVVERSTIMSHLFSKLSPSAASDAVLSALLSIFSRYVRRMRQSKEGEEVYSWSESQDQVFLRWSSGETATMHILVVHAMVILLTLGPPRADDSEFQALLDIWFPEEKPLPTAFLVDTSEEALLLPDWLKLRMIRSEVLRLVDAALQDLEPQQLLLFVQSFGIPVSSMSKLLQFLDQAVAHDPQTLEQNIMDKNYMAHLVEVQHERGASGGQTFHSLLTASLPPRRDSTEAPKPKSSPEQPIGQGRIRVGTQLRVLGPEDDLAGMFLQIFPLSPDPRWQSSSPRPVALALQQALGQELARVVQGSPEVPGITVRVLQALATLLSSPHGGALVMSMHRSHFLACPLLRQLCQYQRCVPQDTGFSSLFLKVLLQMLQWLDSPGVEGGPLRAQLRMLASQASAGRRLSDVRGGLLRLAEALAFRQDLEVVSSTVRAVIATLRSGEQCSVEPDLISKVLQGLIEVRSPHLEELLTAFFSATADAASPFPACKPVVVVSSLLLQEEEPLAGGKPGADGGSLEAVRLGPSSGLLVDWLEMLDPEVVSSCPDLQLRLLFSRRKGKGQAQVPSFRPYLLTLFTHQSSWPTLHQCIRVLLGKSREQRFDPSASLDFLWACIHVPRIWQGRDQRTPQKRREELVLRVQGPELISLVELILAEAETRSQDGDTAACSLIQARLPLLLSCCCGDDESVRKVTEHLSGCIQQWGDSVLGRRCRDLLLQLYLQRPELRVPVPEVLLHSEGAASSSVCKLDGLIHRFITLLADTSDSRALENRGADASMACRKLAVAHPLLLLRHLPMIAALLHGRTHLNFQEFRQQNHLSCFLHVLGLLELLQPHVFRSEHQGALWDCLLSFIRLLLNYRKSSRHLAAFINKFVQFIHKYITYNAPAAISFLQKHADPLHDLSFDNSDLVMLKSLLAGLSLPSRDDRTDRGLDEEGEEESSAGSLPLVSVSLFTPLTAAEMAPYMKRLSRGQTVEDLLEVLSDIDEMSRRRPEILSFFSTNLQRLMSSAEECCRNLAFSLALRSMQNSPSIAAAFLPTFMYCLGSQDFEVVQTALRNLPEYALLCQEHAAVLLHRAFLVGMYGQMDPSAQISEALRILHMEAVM
Chain of UniProt P41252 (P41252 whole entry, looked up): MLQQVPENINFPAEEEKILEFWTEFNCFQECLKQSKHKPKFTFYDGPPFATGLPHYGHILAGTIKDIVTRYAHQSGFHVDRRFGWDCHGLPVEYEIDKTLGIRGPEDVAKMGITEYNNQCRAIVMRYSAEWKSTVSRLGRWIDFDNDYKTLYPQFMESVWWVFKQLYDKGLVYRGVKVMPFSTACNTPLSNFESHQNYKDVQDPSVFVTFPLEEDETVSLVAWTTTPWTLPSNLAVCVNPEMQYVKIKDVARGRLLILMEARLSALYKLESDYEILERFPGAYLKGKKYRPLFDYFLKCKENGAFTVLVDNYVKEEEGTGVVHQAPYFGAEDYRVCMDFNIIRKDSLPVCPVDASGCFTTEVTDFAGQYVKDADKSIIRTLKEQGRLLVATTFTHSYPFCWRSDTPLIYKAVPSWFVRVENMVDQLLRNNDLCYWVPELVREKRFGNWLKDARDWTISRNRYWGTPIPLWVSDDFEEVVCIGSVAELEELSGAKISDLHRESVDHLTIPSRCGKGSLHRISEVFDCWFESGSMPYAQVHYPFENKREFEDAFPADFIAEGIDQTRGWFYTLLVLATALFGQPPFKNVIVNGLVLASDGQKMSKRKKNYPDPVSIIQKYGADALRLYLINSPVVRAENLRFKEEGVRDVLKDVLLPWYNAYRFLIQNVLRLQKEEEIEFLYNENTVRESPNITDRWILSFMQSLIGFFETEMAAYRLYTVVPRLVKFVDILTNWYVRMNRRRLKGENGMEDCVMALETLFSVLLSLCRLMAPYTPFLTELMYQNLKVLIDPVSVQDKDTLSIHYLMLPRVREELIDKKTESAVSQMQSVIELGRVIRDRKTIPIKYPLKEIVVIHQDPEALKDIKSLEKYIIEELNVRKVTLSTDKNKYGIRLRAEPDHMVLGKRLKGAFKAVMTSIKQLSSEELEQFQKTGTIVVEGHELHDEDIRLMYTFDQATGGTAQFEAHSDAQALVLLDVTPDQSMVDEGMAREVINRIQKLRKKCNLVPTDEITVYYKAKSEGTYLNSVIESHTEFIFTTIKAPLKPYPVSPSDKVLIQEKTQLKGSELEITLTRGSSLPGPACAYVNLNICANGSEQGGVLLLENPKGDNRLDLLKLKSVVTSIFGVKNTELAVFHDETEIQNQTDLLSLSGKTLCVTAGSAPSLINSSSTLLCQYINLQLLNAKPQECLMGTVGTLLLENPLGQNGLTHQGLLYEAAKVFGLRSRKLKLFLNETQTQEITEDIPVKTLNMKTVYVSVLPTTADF
Chain of UniProt Q9NSE4 (Q9NSE4 whole entry, looked up): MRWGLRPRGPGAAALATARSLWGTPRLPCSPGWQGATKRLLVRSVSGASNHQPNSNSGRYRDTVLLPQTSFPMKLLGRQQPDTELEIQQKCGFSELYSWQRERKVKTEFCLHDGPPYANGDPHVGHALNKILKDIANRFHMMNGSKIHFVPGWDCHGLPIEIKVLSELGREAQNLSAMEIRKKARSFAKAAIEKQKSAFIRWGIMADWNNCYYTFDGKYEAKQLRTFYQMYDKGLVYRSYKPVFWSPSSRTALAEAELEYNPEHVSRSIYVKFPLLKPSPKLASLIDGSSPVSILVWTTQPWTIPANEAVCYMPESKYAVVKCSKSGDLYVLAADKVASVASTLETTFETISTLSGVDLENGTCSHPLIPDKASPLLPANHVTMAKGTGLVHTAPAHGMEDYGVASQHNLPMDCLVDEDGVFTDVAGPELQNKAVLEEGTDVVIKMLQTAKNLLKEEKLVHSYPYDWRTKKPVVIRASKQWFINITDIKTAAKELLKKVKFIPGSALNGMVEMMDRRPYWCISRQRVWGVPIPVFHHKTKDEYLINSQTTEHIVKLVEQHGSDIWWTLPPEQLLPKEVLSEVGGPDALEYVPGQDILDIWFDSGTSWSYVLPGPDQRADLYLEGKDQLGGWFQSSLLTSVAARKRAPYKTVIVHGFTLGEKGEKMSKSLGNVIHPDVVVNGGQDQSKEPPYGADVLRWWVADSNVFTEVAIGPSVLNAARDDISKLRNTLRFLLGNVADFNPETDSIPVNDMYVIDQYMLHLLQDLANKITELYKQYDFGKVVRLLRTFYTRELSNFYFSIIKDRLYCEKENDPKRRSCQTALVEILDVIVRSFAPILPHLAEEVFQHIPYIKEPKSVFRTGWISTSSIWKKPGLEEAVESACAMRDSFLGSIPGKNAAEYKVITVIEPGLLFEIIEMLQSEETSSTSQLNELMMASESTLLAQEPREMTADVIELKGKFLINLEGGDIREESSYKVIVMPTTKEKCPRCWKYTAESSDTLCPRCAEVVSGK
Chain of UniProt P12081 (P12081 whole entry, looked up): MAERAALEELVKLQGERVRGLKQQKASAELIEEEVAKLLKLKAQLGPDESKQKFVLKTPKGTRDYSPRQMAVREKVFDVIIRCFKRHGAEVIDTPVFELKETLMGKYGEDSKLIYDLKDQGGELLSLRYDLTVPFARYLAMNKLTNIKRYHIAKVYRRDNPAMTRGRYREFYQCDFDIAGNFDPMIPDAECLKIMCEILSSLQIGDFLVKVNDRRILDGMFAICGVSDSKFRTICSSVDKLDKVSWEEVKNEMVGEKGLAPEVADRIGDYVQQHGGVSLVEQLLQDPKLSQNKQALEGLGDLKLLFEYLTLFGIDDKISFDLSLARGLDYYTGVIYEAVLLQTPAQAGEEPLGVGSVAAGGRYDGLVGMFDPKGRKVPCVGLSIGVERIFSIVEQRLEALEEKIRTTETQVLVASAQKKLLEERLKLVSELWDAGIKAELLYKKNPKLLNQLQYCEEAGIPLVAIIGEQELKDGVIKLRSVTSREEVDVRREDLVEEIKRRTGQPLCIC

| Target | log2 fold change |
| --- | --- |
| GTF2H4 (UniProt Q92759) | -0.01 |
| GSTZ1 (UniProt G3V4T6) | 0.028 |
| HDAC2 (UniProt Q92769) | 0.003 |
| HEATR6 (UniProt Q6AI08) | 0.008 |
| H4C1 (UniProt P62805) | 0.569 (active) |
| HECTD3 (UniProt Q5T447) | -0.023 |
| KCT2 (UniProt Q8NC54) | 0.013 |
| GPX4 (UniProt P36969) | -0.051 |
| IARS2 (UniProt Q9NSE4) | -0.003 |
| GTF2H1 (UniProt P32780) | 0.031 |
| GSTM4 (UniProt Q03013) | 0.077 |
| IMPACT (UniProt Q9P2X3) | -0.05 |
| IGF2BP2 (UniProt Q9Y6M1) | -0.014 |
| GON4L (UniProt Q3T8J9) | 0.007 |
| HK1 isoform 2 (UniProt P19367) | -0.011 |
| GTF2I (UniProt P78347) | -0.035 |
| KEAP1 (UniProt Q14145) | 0.017 |
| ISOC2 (UniProt Q96AB3) | -0.024 |

| Target | log2 fold change |
| --- | --- |
| HSD17B10 (UniProt Q99714) | 0.05 |
| IRAK4 (UniProt Q9NWZ3) | -0.018 |
| IMMT (UniProt Q16891) | -0.041 |
| IARS (UniProt P41252) | -0.03 |
| IMPDH2 (UniProt P12268) | 0.017 |
| GNE isoform 2 (UniProt Q9Y223) | -0.024 |
| GTPBP2 (UniProt Q9BX10) | -0.037 |
| HSPB1 (UniProt P04792) | -0.036 |
| INTS1 (UniProt Q8N201) | 0.004 |
| HSPA8 (UniProt P11142) | -0.019 |
| HAUS3 (UniProt Q68CZ6) | -0.021 |
| GRB10 (UniProt Q13322) | 0.02 |
| HARS (UniProt P12081) | -0.054 |
| GMIP (UniProt Q9P107) | -0.01 |
| HK2 (UniProt P52789) | -0.006 |
| IRAK1 (UniProt P51617) | 0.121 |
| GSTCD (UniProt Q8NEC7) | -0.013 |
| HDAC3 (UniProt O15379) | 0.069 |

Each target was assayed with COC(=O)N[C@@H](C)CNc1nccc(-c2cn(C(C)C)nc2-c2cc(Cl)cc(NS(C)(=O)=O)c2F)n1 [encorafenib] in the same assay as above.
Procedure, shortened: as §1

| Target | log2 fold change |
| --- | --- |
| GTF2H4 (UniProt Q92759) | 0.025 |
| GSTZ1 (UniProt G3V4T6) | -0.045 |
| HDAC2 (UniProt Q92769) | -0.006 |
| HEATR6 (UniProt Q6AI08) | 0.039 |
| H4C1 (UniProt P62805) | 0.038 |
| HECTD3 (UniProt Q5T447) | 0.02 |
| KCT2 (UniProt Q8NC54) | 0.031 |
| GPX4 (UniProt P36969) | 0.004 |
| IARS2 (UniProt Q9NSE4) | -0.006 |
| GTF2H1 (UniProt P32780) | -0.004 |
| GSTM4 (UniProt Q03013) | -0.117 |
| IMPACT (UniProt Q9P2X3) | 0.063 |
| IGF2BP2 (UniProt Q9Y6M1) | 0.004 |
| GON4L (UniProt Q3T8J9) | 0.092 |
| HK1 isoform 2 (UniProt P19367) | 0.003 |
| GTF2I (UniProt P78347) | 0.015 |
| KEAP1 (UniProt Q14145) | 0.043 |
| ISOC2 (UniProt Q96AB3) | 0.014 |

| Target | log2 fold change |
| --- | --- |
| HSD17B10 (UniProt Q99714) | -0.035 |
| IRAK4 (UniProt Q9NWZ3) | -0.032 |
| IMMT (UniProt Q16891) | 0.014 |
| IARS (UniProt P41252) | 0 |
| IMPDH2 (UniProt P12268) | 0.021 |
| GNE isoform 2 (UniProt Q9Y223) | -0.008 |
| GTPBP2 (UniProt Q9BX10) | 0.002 |
| HSPB1 (UniProt P04792) | -0.001 |
| INTS1 (UniProt Q8N201) | 0.028 |
| HSPA8 (UniProt P11142) | -0.004 |
| HAUS3 (UniProt Q68CZ6) | 0.026 |
| GRB10 (UniProt Q13322) | 0.065 |
| HARS (UniProt P12081) | -0.03 |
| GMIP (UniProt Q9P107) | 0.061 |
| HK2 (UniProt P52789) | 0 |
| IRAK1 (UniProt P51617) | 0.812 (active) |
| GSTCD (UniProt Q8NEC7) | 0.052 |
| HDAC3 (UniProt O15379) | 0.008 |
